From PubChem BioAssay
This excerpt belongs to a sample that is enriched for hits.
FECH block = blocks human mitochondrial ferrochelatase activity; P22830; purified FECH, Ni-mesoporphyrin absorbance 550 nm; calls only at 10 µM (by protocol); 20,000 compounds, 3.3% hits;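 active means enzyme reaction rate more than 3 SD below the solvent-only control wells on the same plate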;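 further: lower slope than DMSO wells means FECH inhibition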
Target sequence (P22830 whole entry, looked up): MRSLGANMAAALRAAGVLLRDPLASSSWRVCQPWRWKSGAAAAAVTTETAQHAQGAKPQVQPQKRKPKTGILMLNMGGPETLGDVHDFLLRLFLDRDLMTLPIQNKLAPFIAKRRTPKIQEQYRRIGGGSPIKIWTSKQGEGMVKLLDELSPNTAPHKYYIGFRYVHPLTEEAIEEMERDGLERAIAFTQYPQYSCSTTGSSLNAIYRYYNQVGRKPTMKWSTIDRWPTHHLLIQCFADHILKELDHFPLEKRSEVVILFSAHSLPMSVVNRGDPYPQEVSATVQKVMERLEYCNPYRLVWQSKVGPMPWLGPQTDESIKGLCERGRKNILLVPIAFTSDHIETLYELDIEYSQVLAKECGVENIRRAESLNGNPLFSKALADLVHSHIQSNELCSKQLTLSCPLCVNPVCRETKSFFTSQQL
Numbers without * were called inactive; i = inactive; + = active, no number.

SMILES	FECH block
Cc1ccc(NCc2nc3nc(C)c(Cc4ccc(Cl)cc4)c(=O)n3[nH]2)cc1	i
COc1ccc(OC)c(NC(=O)CN2CCCN(Cc3cccc(C)c3)S2(=O)=O)c1	+
COc1ccccc1CNC(=O)c1[nH]cnc1C(=O)NC1CCCc2ccccc21 (stereo not given)	+
Cc1cccc(-n2c(CN3CCN(S(=O)(=O)c4cc(C)c(C)cc4C)CC3)nc3cccnc32)c1	i
Cc1ccc(C2=CC(c3ccc(Cl)cc3)n3nc(NC(=O)c4ccccc4F)nc3N2)cc1 (stereo not given)	i
O=C(NC1CC1)c1nc[nH]c1C(=O)NC1CCCCNC1=O (stereo not given)	+
Cc1cc(C)n2nc(CN(C(=O)Cc3ccccc3)c3ccc(Cl)cc3)nc2n1	i
COc1cccc2c1OCC(CN(C)Cc1snnc1C)=C2	i
CC(Cn1cncn1)NCc1cc(-c2ccccc2Cl)on1 (stereo not given)	i
CC(C)n1cc(CN(Cc2cccnc2)Cc2ccc3c(c2)OCO3)cn1	i
Cc1ccc(-c2nc3cccnc3n2CCNS(=O)(=O)c2cccc(Cl)c2)cc1	+
O=C(O)c1cc(O)cc(-c2ccccc2CN2CCOCC2)c1	+
CCCc1cc(Sc2ccc(NC(=O)c3cccc(C)c3)cc2)n2ncnc2n1	i
O=C(CN1CCCN(Cc2cccc(Cl)c2)S1(=O)=O)NCc1ccc(F)cc1	i
CCn1cc(CN(Cc2ccoc2)CC(C)C)cn1	i
COc1cccc(Cn2c(CNC(=O)c3ccc(OC)cc3OC)nc3cccnc32)c1	+
O=C(Nc1ccc(Cc2nc(CCc3ccccc3)n[nH]2)cc1)C1CC1	i
COc1ccc(C(=O)Nc2ccccc2SCc2cc(=O)n3c(ncn3C(C)C)n2)cc1	i
CC(c1cccc(-c2ccc3nc[nH]c3c2)c1)N(C)C (stereo not given)	i
COc1cc(NC(=O)CSCc2nc(-c3ccc(F)cc3)no2)cc(OC)c1	i
CCN1C(SCC(=O)Nc2cc(Cl)ccc2OC)=NS(=O)(=O)c2ccccc21	i
COc1ccc(NC(=O)c2cc(-c3ccc(OC)c(S(N)(=O)=O)c3)n[nH]2)cc1	i
Cc1cccc(-c2nc3nc(CN4CCCC4)cc(=O)n3[nH]2)c1	i
COc1cc2c(=O)n(Cc3ccc(C(=O)NC4CCCC4)cc3)c(=O)n(CC(N)=O)c2cc1OC	i
NC(=O)Cn1c(=O)n(CC2CCC(C(=O)N3CCCCCC3)CC2)c(=O)c2sccc21 (stereo not given)	i
SMILES	FECH block
CC(C)c1cc(Nc2ccccc2F)n2nc(-c3cccnc3)nc2n1	i
CN(Cc1ccncc1)Cc1nc(-c2cccnc2)no1	i
COc1cc(OC)cc(C(=O)Nc2ccccc2Sc2cc(C)nc3nc(-c4ccccc4)nn23)c1	i
CCCCN(CC)c1ncc(NS(=O)(=O)c2ccc(C)cc2C)cc1C(=O)O	i
O=C1CCS(=O)(=O)N1c1ccc(S(=O)(=O)NC2CCCC2)cc1	i
CC(=O)N1c2ccc(S(=O)(=O)N3CCCCC3)cc2CC1C(=O)NCCCN1CCCC1 (stereo not given)	i
CCOc1ccc(N(Cc2nc3nc(C)cc(C)n3n2)C(=O)C(C)(C)C)cc1	i
Cc1ccc2oc(-c3ccc(NC(=O)CCCn4cncn4)c(C)c3)nc2c1	i
CCC1CCCCN1S(=O)(=O)c1ccc2c(c1)CCN2C(=O)CCC(=O)N1CCCCCC1 (stereo not given)	i
Cc1cc(C)n(CCC(=O)NCCCc2ccccc2O)c(=O)n1	i
CN(CC1COCCO1)C(=O)c1nccc2ccccc12 (stereo not given)	+
Cc1cccnc1CC(C)N(C)c1cc(CCN)ncn1 (stereo not given)	i
CCOc1ccccc1CN(CC)C(=O)c1ccc2nccn2c1	i
Cc1nonc1C1CCCN1S(=O)(=O)NCc1ccccc1 (stereo not given)	i
CC(NC(=O)c1cccc(Cn2cccn2)c1)c1cn2ccsc2n1 (stereo not given)	i
COc1cccc(Nc2nc(NCC(C)O)nc3c2cnn3-c2ccccc2)c1 (stereo not given)	i
CCOc1ccc(Nc2nc(NCCN3CCOCC3)nc3c2cnn3-c2ccccc2)cc1	i
O=C(NCc1ccccn1)C1(Oc2cccc3ncccc23)CCNCC1	i
COc1ccc(Nc2nc(NCC(C)O)nc3c2cnn3-c2ccccc2)cc1 (stereo not given)	+
Cc1cc(NC(=O)c2ccc(OC(C)C)cc2)n(-c2ncnc3c2cnn3-c2ccc(Cl)cc2)n1	i
CC(=O)c1ccc(NC(=O)c2nc3ccccc3n(C)c2=O)cc1	i
CCc1cccc(C)c1NC(=O)CN1CCCN(Cc2cccc(C)c2)S1(=O)=O	+
CCn1cnc(NC(=O)N2CCCC(c3ccccc3)CC2)n1 (stereo not given)	i
Cc1cnc(CNC(=O)c2cn(CC3CCCNC3)nn2)cn1 (stereo not given)	i
COc1ccc(N2C(=O)CCS2(=O)=O)cc1S(=O)(=O)Nc1ccccc1F	i
SMILES	FECH block
CCc1cc(CN(C)C(=O)c2cnon2)on1	i
CCCCOC(=O)c1ccc(NC(=O)CN2c3ccc(F)cc3-c3ccccc3S2(=O)=O)cc1	+
CCCc1cc(=O)n2[nH]c(CNc3cccc(C)c3C)nc2n1	+
COc1ccc(Cl)cc1NC(=O)NCCc1nc2cccnc2n1C1CCCCC1	i
CC(=O)c1ccc(S(=O)(=O)NCc2nc3cccnc3n2C2CCCC2)cc1	i
O=C(CN1CCN(Cc2ccccc2F)S1(=O)=O)Nc1ccc(F)c(Cl)c1	i
CC(C)(C)CNC(=O)c1[nH]cnc1C(=O)NCCc1c[nH]c2ccccc12	i
O=C(NCC1CCCCC1)c1nc[nH]c1C(=O)NCc1ccccc1	+
O=C(NCCn1c(-c2ccncc2)nc2cccnc21)Nc1ccc(Br)cc1F	i
Cc1ccc(N(Cc2nc3nc(C)cc(C)n3n2)S(=O)(=O)c2ccccc2)cc1	+
COc1ccccc1NCc1cc(=O)n2[nH]c(NCc3ccccc3)nc2n1	i
CS(=O)(=O)Nc1ccc(-c2ccc3c(c2)OCO3)cn1	i
CCc1ccc(NC(=O)C2CCN(c3ccc(-c4cccs4)nn3)CC2)cc1	i
CCCC(=O)N(Cc1nc2nc(C)cc(C)n2n1)c1cccc(C)c1	+
CC(C)C(=O)NCCn1cc(C(C)c2ccccc2)nn1 (stereo not given)	i
CCCC(=O)Nc1nc2n(n1)C(c1c(F)cccc1Cl)C=C(c1ccc(Cl)cc1)N2 (stereo not given)	i
COc1ccc(Cl)cc1NCc1cc(=O)n2[nH]c(-c3ccc(C(C)(C)C)cc3)nc2n1	+
CCCNc1nc(Nc2ccc(OC)cc2)c2cnn(-c3ccccc3)c2n1	+
CCCOCCN1CCN(c2ncnc3[nH]ccc23)CC1	i
CC(C)CNC(=O)c1nc[nH]c1C(=O)N1CCCCC1	i
Cc1ccc(C(=O)Nc2nc3n(n2)C(c2ccccc2Cl)C=C(c2ccc(C)cc2)N3)cc1 (stereo not given)	i
CCc1nc(OCC(=O)NCc2ccc(C)cc2)c2c(-c3ccc(F)cc3)noc2n1	i
O=c1c2c(nc3nc(CNc4cccc(C(F)(F)F)c4)[nH]n13)CCC2	+
Cc1cccc(C(=O)Nc2nc3n(n2)C(c2ccccc2Cl)C=C(c2ccccc2)N3)c1 (stereo not given)	i
c1cncc(-c2nc(CCNCc3nc(-c4ccco4)no3)cs2)c1	+
CCC(C)NC(=O)Cn1c(=O)n(CC2CCC(C(=O)NC(C)C)CC2)c(=O)c2sccc21 (stereo not given)	i
CCc1nc(OCC(=O)NCc2ccc(C)o2)c2c(-c3ccc(F)cc3)noc2n1	i
